# Hits are enriched below; roughly 11% of the tested compounds scored in any of these assays.
# hNpr1 antagonist: Natriuretic polypeptide receptor (hNpr1) antagonism - Primary qHTS; 1.6% of 76,000 active; HEK293 hNpr1 GloSensor cGMP, ANP-stimulated luminescence; AID 1347048, 2019; Atrial natriuretic peptide receptor 1 (Homo sapiens), P16066; Potency, µM (series often up to 46.3 µM), inactives show top-dose activity change, negative = inhibition, actives largely listed as inhibitors; calls by dose curve; note: % is set by controls: 0 for no effect and ±100 for the full control effect; nearly all actives have a fitted effect of over 60% in size
#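 Compound pre-incubated 30 min at room temperature on GloSensor-loaded HEK293 cells stably carrying hNpr1 and the pGS-40F cGMP biosensor. Stimulation uses hNppA at 0.1 nM final; luminescence is taken at baseline and 20 min post-agonist.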
# HEK cytotox: Cytotoxic Profiling in HEK 293 Cell Line of Diverse Libraries Using Quantitative High-Throughput Screening; 6.6% of 94,000 active; Potency, µM (highest dose often 115 µM), for the others: at the highest dose activity change, negative = cytotoxicity, hits mostly inhibitors; HEK 293 viability, ATP luminescence (CellTiter-Glo), 48-72 h; AID 1345083, 2018; note: % is set by controls: 0 for no effect and ±100 for the full control effect; nearly all actives have a fitted effect of over 60% in size
#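 qHTS cytotoxicity; HEK 293, 250 cells/well; compound pinned; 48 or 72 hr, 37 degree Celsius, 5% CO2, 95% humidity; CellTiter-Glo, 10 min RT; luminescence (ATP).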
# NIH3T3 tox: Cytotoxic Profiling in NIH 3T3 Cell Line of Diverse Libraries Using Quantitative High-Throughput Screening | NIH 3T3 viability, CellTiter-Glo ATP luminescence, 48-72 h | Potency, µM (top dose mostly 96.7 µM), without a hit: at the top dose activity change, negative = cytotoxicity, usual class: inhibitors | 4.3% of 94,000 active; note: % is set by controls: 0 for no effect and ±100 for the full control effect; nearly all actives have a fitted effect of over 55% in size
#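 NIH 3T3 cells at 400 cells/well received 23 nL of compound by pintool and were incubated 48 or 72 h at 37 °C. Viability was read as ATP-coupled CellTiter-Glo luminescence.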
# FLuc inh: Firefly luciferase inhibition profiling of diverse chemical library using quantitative high-throughput screening; Luciferin 4-monooxygenase (Photinus pyralis), P08659; purified P. pyralis luciferase, luminescence, biochemical; Potency, µM (top dose mostly 115 µM), usual class: inhibitors; 2.5% of 76,000 active; note: % is set by controls: 0 for no effect and ±100 for the full control effect; nearly all actives have a fitted effect of over 65% in size
# Target sequence (P08659 whole entry, looked up): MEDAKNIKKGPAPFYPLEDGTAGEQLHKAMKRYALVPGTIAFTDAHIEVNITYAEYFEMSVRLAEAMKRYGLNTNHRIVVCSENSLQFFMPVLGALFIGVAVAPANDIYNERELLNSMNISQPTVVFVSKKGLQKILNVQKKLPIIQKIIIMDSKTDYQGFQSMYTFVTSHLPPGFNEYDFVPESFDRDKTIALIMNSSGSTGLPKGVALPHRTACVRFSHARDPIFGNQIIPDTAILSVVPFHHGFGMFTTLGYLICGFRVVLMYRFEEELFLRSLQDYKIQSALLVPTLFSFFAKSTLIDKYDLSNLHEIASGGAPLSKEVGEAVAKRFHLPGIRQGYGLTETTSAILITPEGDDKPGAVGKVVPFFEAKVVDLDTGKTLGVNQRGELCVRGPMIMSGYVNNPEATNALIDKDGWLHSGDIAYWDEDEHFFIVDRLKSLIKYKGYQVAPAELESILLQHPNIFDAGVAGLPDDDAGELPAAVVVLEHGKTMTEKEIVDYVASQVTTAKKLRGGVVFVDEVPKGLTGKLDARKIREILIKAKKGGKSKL
#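 Purified 10nM P. pyralis luciferase with 10uM D-luciferin and 10uM ATP in 50mM Tris acetate pH 7.5, 10mM Mg acetate, 0.01% Tween-20, 0.05% BSA. qHTS titration; luminescence read by CCD imager.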
# Npr1 antag conf: Natriuretic polypeptide receptor (hNpr1) antagonism - Confirmation. HEK293 hNpr1 cGMP GloSensor luminescence, ANP-stimulated. shares compounds with hNpr1 antagonist. Potency, µM (titrated, usually from 57.6 µM), for inactives: at the top dose activity change, negative = inhibition, actives largely listed as inhibitors. 76% of 1,400 active. AID 1347044, 2019; calls by dose curve; note: nearly all actives have a fitted effect of over 70% in size
# NPR2 antag: Natriuretic polypeptide receptor (hNpr2) antagonism - Subtype selectivity assay; HEK293 hNpr2 GloSensor cGMP luminescence, CNP-stimulated; Potency, µM (titrated, usually from 57.6 µM), for the others: at the highest dose activity change, negative = inhibition, actives largely listed as inhibitors; shares compounds with hNpr1 antagonist; AID 1347046, 2019; 67% of 1,400 active; calls by dose curve; note: nearly all actives have a fitted effect of over 70% in size
# FLuc counter: Natriuretic polypeptide receptor (hNpr1) antagonism - Confirmation firefly luciferase (FLuc) inhibition counterscreen. shares compounds with hNpr1 antagonist. purified FLuc enzyme, luminescence, Km substrate. Potency, µM (doses to about 57.6 µM), for the others: at the top dose activity change, negative = inhibition, most hits filed as inhibitors. 0.7% of 1,400 active. AID 1347047, 2019; note: 0% is about no effect
# GloSensor ctrl: Natriuretic polypeptide receptor (hNpr1) antagonism - Counterscreen GloSensor control cell line | shares compounds with hNpr1 antagonist | AID 1347051, 2019 | Potency, µM (titrated, usually from 57.6 µM), for the others: top-dose activity change, negative = inhibition, hits mostly inhibitors | HEK293 GloSensor cGMP, SNP-stimulated, luminescence | 69% of 1,400 active; calls by dose curve; note: % is set by controls: 0 for no effect and ±100 for the full control effect; nearly all actives have a fitted effect of over 70% in size
# * = called active by the depositor; i = inactive; u = inconclusive; x = no result shown; [ ] = another dose, or the depositor's remark. Unless noted, calls come from the whole dose curve; as a rule, active = well fitted curve in the direction sought with a large enough effect; inconclusive = small, poorly fitted or top-dose-only effect, or another doubt; inactive = no such curve, though single readings can be large; an effect the other way counts as inactive or inconclusive. Potency is the fitted concentration of half-maximal effect.
SMILES,hNpr1 antagonist,HEK cytotox,NIH3T3 tox,FLuc inh,Npr1 antag conf,NPR2 antag,FLuc counter,GloSensor ctrl
COc1ccc(C(=O)N2CC(Oc3ccc(-c4nc(-c5ccccc5)no4)cc3)C2)cc1,1%,5%,5%,i,x,x,x,x
COc1ccc(Nc2cnc3ccc(N4CCOCC4)nn23)cn1,-1%[70.6 µM],u,u,i,x,x,x,x
O=C(c1cc(F)ccc1Cl)N1CCC(Cc2nc(-c3ccc(F)cc3)no2)CC1,7.1µM*,u,u,i,9.7µM*,11µM*,0%,8.6µM*
CCOC(=O)CC(=O)N1CCC(=O)N(CC(=O)OCC)c2ccccc2C(OC)C1 (centres undefined),x,u,-22%[46.1 µM],x,x,x,x,x
COc1cncc(Nc2cnc3ccc(-c4ccc(OC)nc4)nn23)c1,1%[70.6 µM],u,-24%[138 µM],i,x,x,x,x
CCn1ccnc1CN1CCCC(CO)(Cc2cccc(Cl)c2)C1 (centres undefined),-16%,u,u,i,x,x,x,x
C=CCn1cc(CN2CCOc3c(O)cc(-c4cccc(Cl)c4)cc3C2)cn1,-18%,u,u,i,x,x,x,x
Cc1ccc(CNC(=O)N2CCC(c3noc(-c4ccccc4)n3)C2)cc1 (centres undefined),18µM*,40µM*,u,i,u,24µM*,0%,24µM*
CCOc1ccccc1C(=O)N1CCC(n2cc(-c3nc(-c4ccccc4)no3)nn2)CC1,u,40µM*,u,i,24µM*,u,-21%,u
COc1ccc(N2CCN(c3nc(C(=O)NCc4ccc(C)c(C)c4)cs3)CC2)cc1,13µM*,13µM*,u,i,9.7µM*,14µM*,3%,11µM*
O=C1N[C@H](CC(=O)N2CCN(c3ccc(C(F)(F)F)cn3)CC2)C(=O)Nc2ccccc21,u,u,-15%,i,u,u,-1%,u
O=C(c1ccncc1)N1CC2CCC(C1)N2Cc1ccc(-c2ccccc2)cc1,u,u,u,i,4.3µM*,5.4µM*,-3%,4.8µM*
COC(=O)N1CCCN(c2ccc3nnc(C4CC4)n3n2)CC1,x,-27%[172 µM],u,x,x,x,x,x
COc1ccc(-c2cc(C[C@H]3CNCC[C@H]3CC(=O)NCc3ccc(F)cc3)no2)cc1,-14%,u,u,i,x,x,x,x
CCCCC(=O)N1CCC(N(Cc2ccccc2)C2CCOCC2)CC1,-1%,u,-20%,i,x,x,x,x
O=c1ccc(N2CCC(NS(=O)(=O)c3ccccc3Cl)CC2)nn1CC1CC1,13µM*,-39%,u,i,27µM*,22µM*,-1%,24µM*
O=C(c1ccccc1)N1CCCC2(CNc3ncccc3[S+](=O)([O-])N2)C1 (centres undefined),x,-13%,1%,x,x,x,x,x
COc1ccc(CN2CCCn3nc(C)c(-c4ccccc4Oc4ccccc4)c32)cc1O,2.5µM*,20µM*,11µM*,i,22µM*,22µM*,3%,4.8µM*
COc1ccc(C2Cn3nnc(-c4nc(C(C)(C)C)no4)c3CO2)cc1 (centres undefined),u,u,u,i,22µM*,u,0%,-18%
COc1cccc(-c2ccc(CN3CCCC(NC(=O)c4ccc(C(F)(F)F)cc4)C3)cc2)c1 (centres undefined),x,-33%,-24%,x,x,x,x,x
Clc1cnccc1CN1CCNc2cnc(Oc3ccccc3)cc2C1,4µM*,89µM*,u,i,6.3µM*,8.9µM*,3%[86.2 µM],5µM*
COC(=O)C1=C(C)N=C2SC=C(CC(=O)NCCOc3ccccc3)N2C1c1cccc(OC)c1 (centres undefined),-24%,u,-27%,i,x,x,x,x
COc1ccc(-c2noc(CC3CCN(C(=O)c4ccccc4C)CC3)n2)cc1,10µM*,u,u,i,15µM*,17µM*,3%,12µM*
O=C(c1cccc(Cl)c1)N1CCC2(CC1)NC(=O)N(c1ccccc1Cl)N2,0%,u,u,i,x,x,x,x
COCC(=O)NCCNC(=O)c1ccc(-c2cncnc2)cc1,x,-5%[172 µM],-18%[138 µM],x,x,x,x,x
SMILES,hNpr1 antagonist,HEK cytotox,NIH3T3 tox,FLuc inh,Npr1 antag conf,NPR2 antag,FLuc counter,GloSensor ctrl
O=C(COc1ccc(Cl)cc1)N1CCC(Cc2nc(-c3ccccc3)no2)CC1,14µM*,40µM*,u,i,12µM*,14µM*,-2%,12µM*
CCOc1ccc(NC(=O)Cn2c(N3CCC(C)CC3)nc(C)cc2=O)cc1,u,u,u,i,x,x,x,x
CN(C)C(=O)c1cc(-c2ccccc2F)cc2c1OCCN2Cc1cccnc1,-25%[70.6 µM],u,-28%[138 µM],i,u,-25%[86.2 µM],1%[86.2 µM],-25%[86.2 µM]
O=C(Nc1ccc(F)cc1)c1cc2n(n1)CC(c1ccc(Br)cc1)OC2 (centres undefined),11µM*,u,u,i,u,u,0%,u
O=C(CCC1CCN(C(=O)c2cc(C3CC3)[nH]n2)CC1)N1CCC(Cc2ccccc2)CC1,13µM*,u,u,i,24µM*,22µM*,-18%,19µM*
C1=C(c2nc(-c3cncnc3)cc3c2ccn3Cc2cccnc2)CCOC1,3%[70.6 µM],-16%[172 µM],u,i,x,x,x,x
O=C(N1CCC(n2cc(-c3nc(-c4ccccc4)no3)nn2)CC1)C1(c2ccccc2)CC1,13µM*,32µM*,u,i,24µM*,27µM*,-19%,24µM*
Cc1cc(C)c(CNC(=O)c2nc(-c3ccccc3)cc3c2ccn3C(C)C)c(=O)[nH]1,-11%[70.6 µM],u,u,i,x,x,x,x
O=C(NC1CCCN(c2cc(-c3ccc(F)cc3)[nH]n2)C1)c1cccnc1 (centres undefined),-6%,u,-18%,u,x,x,x,x
